A-T KAP1 phos – qHTS Assay for Identifying a Potential Treatment of Ataxia-Telangiectasia; Potency, µM (top dose mostly 57.5 µM), usual class: activators; 320,000 compounds, 0.19% hits; AID 485349, 2010; F2112 A-T fibroblasts, KAP-1 phosphorylation AlphaLISA; neocarzinostatin DNA damage 30 min before lysis; note: nearly all actives have a fitted effect of over 45% in size
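hTERT-immortalized A-T patient fibroblasts (F2112), 500 cells/well in OPTI-MEM, 1% FBS, got compounds for 60 min, then NCS for 30 min at 37C. Lysates were then assayed for phospho-KAP-1 by AlphaLISA (anti-pKAP1 donor, anti-KAP1 acceptor beads), 6 hr at 25C.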
TCR act – Activators of T cell receptors: qHTS campaign; primary human leukocytes, anti-CD3, IL-2 HTRF, 48 h; Potency, µM (top dose mostly 9.22 µM), most hits filed as activators; 330,000 tested, under 10 active
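Activity was scored as IL-2 release from primary human leukocytes given only a TCR signal (a-CD3 beads) plus compound for 48 hr. Detection used a two-antibody HTRF format read at 665nm.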
CCT chaperon mod – High-Throughput Screening for Modulators of Cytosolic Chaperonin Activity; purified chaperonin ATPase assay, HTRF ADP detection, 30 min; activity change, % (concentration not given with the values), hits read low; 360,000 compounds, 0.3% hits; AID 651819, 2012; in the data active = activity change below about -30%
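TRiC at 40 or 20 nM final (batch-dependent) in 30 mM Tris pH 7.4, 100 mM KCl, 5 mM MgCl2, 1 mM DTT, with compound at single 76 uM and 10 uM ATP, 30 min at 37 deg C. ADP detected by HTRF Transcreener, 665/615 ratio.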
A549 tox – Nrf2 qHTS screen for inhibitors: counterscreen for cytotoxicity. A549 ARE-Fluc cells, CellTiter-Fluor viability, 18-24 h. Potency, µM (doses to about 46 µM), actives largely listed as inhibitors. 390,000 compounds, 0.16% hits. AID 504648, 2011
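A549 ARE_Fluc cells in 5% FBS OPTI-MEM were exposed to compounds in concentration-response for 18-24 h at 37 deg C. Viability was read by CellTiter-Fluor fluorescence (Ex 405/Em 525) after 30 min, before the luciferase read.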
Nrf2 block – Nrf2 qHTS screen for inhibitors; A549 ARE-Fluc reporter, luciferase luminescence, 18-24 h; Potency, µM (titrated, usually from 46 µM), actives largely listed as inhibitors; 360,000 compounds, 2.1% hits; note: nearly all actives have a fitted effect of over 60% in size
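A549 ARE_Fluc cells, 5000/well, 5% FBS OPTI-MEM; compounds in dose-response, 18-24 h at 37 °C/5% CO2; CellTiter-Fluor viability read (Ex 405/Em 525), then BugLite luciferase luminescence = Nrf2 activity.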
Nrf2 ARE act – qHTS of Nrf2 Activators. AID 624171, 2012. AREc32 ARE-luciferase reporter (MCF7-derived line), luminescence, 24 h. Potency, µM (highest dose often 46.1 µM), usual class: activators. 410,000 compounds, 0.31% hits; note: nearly all actives have a fitted effect of over 65% in size
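Reporter line AREc32 (ARE-Fluc), seeded overnight in OPTI-MEM with 5% FBS; compound pin-transferred, 24 hr at 37 deg C, 5% CO2; luminescent read-out.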
Large screens that a line does not name were inactive. Only some compounds are listed: those with a hit (about 2.6% of all), similar ones and a draw of the others. Unless noted, calls come from the whole dose curve; as a rule, active = well fitted curve in the direction sought with a large enough effect; inconclusive = small, poorly fitted or top-dose-only effect, or another doubt; inactive = no such curve, though single readings can be large; an effect the other way counts as inactive or inconclusive.

CCNC(=S)Nc1cccc([N+](=O)[O-])c1	none (no result: CCT chaperon mod, A549 tox, Nrf2 block, Nrf2 ARE act)
CCn1c(=O)c([N+](=O)[O-])c(NCc2ccco2)c2ccccc21	A-T KAP1 phos inconclusive, A549 tox inconclusive, Nrf2 ARE act 8.9µM
O=C(c1ccco1)N1CCN(c2ncnc3c2[nH]c2ccccc23)CC1	none (no result: TCR act, CCT chaperon mod, A549 tox, Nrf2 block, Nrf2 ARE act)
CC12CCC(=O)C=C1CCC1C2C(O)CC2(C)C(c3csc(N)n3)CCC12 (stereo not given)	Nrf2 block 23µM (no result: A-T KAP1 phos)
O=C(Nc1ccccc1C(=O)N1CCCCC1)c1nsc2ccccc12	none (no result: A-T KAP1 phos, TCR act, CCT chaperon mod, Nrf2 block)
O=S(=O)(c1ccc2nc(SCc3ccc(Cl)cc3)[nH]c2c1)N1CCOCC1	Nrf2 block 23.1µM
COc1ccc(OC)c(CCNC(=O)CN2C(=O)COc3ccc(S(=O)(=O)N4CCC(C)CC4)cc32)c1	none (no result: A-T KAP1 phos, TCR act, CCT chaperon mod)
Cc1cc(C(=O)N2CCCC(C(=O)c3cccc(C(F)(F)F)c3)C2)n[nH]1 (stereo not given)	Nrf2 block 18µM
CCN(c1cccc(C)c1)S(=O)(=O)c1nnc(NC(=O)c2ccccc2Cl)s1	Nrf2 block inconclusive (no result: A-T KAP1 phos, TCR act, CCT chaperon mod)
Fc1ccc2[nH]c3c(Cl)ncnc3c2c1	none
Cc1oc(-c2cc(F)ccc2F)nc1CN1CCN(c2ncnc3ccccc23)CC1	Nrf2 block 26µM
COc1cccc(S(=O)(=O)NCc2ccc(C(=O)Nc3cccc(Cl)c3)cc2)c1	A549 tox inconclusive (no result: Nrf2 block)
CC(=O)c1ccc(NC(=O)CCNC(=O)c2ccc(Cl)cc2)cc1	none
CCOC(=O)c1scc(-c2ccccc2)c1S(=O)(=O)Nc1ccc(N(C)C)cc1	Nrf2 block inconclusive (no result: A-T KAP1 phos, TCR act, CCT chaperon mod)
Cc1ccc2cc(NC(=O)C3(C)CCN(C)C3)ccc2n1 (stereo not given)	none (no result: A-T KAP1 phos, TCR act, A549 tox, Nrf2 block)
CSc1nsc(SC)c1NC(=O)Nc1ccccn1	Nrf2 ARE act 10µM (no result: Nrf2 block)
Cc1cccc2nc(CNC(=O)CC3C(=O)NCCN3Cc3cccc(F)c3)cn12 (stereo not given)	CCT chaperon mod -43.0, Nrf2 block inconclusive
Cc1cc(C(F)(F)F)nn1CC(=O)Nc1cccnc1	CCT chaperon mod -41.0
C=CCNC(=S)Nc1ccc(Br)cc1F	Nrf2 block 23µM
Cc1c(C(=O)NCc2ccccc2)oc2ccc(S(=O)(=O)N3CCC4(CC3)OCCO4)cc12	Nrf2 block 21µM
O=C(/C=C/c1ccco1)Nc1ccc(S(=O)(=O)N2CCOCC2)cc1	Nrf2 ARE act 11µM
CCc1ccc(-c2nc(SCC(=O)NCC3CCCO3)c(-c3ccc(F)cc3)[nH]2)cc1 (stereo not given)	none (no result: A-T KAP1 phos, TCR act, CCT chaperon mod)
O=c1nc(SCc2ccc(Cl)cc2)nc(-c2ccccc2)[nH]1	none
COc1cccc(Cn2cccc(NC(=O)Nc3ccccc3C)c2=O)c1	Nrf2 block inconclusive
C=CCn1c(SCC(=O)N2CCOCC2)nnc1C(C)NC(=O)c1ccccc1 (stereo not given)	CCT chaperon mod -47
CCOc1ccc2oc(=O)cc(CN3CCN(c4ccc(Cl)cc4)CC3)c2c1	none (no result: A-T KAP1 phos, TCR act, CCT chaperon mod)
COc1cccc(C2c3c(ncn(-c4ccccc4OC)c3=N)Oc3ccc4ccccc4c32)c1 (stereo not given)	A549 tox inconclusive (no result: A-T KAP1 phos, TCR act, CCT chaperon mod, Nrf2 ARE act)
Cc1cccc(NC(=O)c2ccc(CNS(=O)(=O)c3ccc4c(c3)C(C)(C)C(=O)N4C)cc2)c1	Nrf2 block 21µM (no result: A-T KAP1 phos, TCR act, CCT chaperon mod)
CCC(C)(C)c1ccc(OCCCC[n+]2ccc(C)cc2)c(C(C)(C)CC)c1	A549 tox inconclusive, Nrf2 block 13µM
Cn1c(=O)n(CCCc2ccccc2)c(=O)c2c1nc1n2CCN1c1ccc(F)cc1	none (no result: A-T KAP1 phos, TCR act, CCT chaperon mod)
OC[C@@H]1CCC[C@@H](n2cnc3c(=S)nc[nH]c32)O1	none (no result: A-T KAP1 phos, TCR act, CCT chaperon mod, Nrf2 ARE act)
O=[N+]([O-])c1ccc(N2CCN(c3ccc(O)cc3)CC2)cn1	Nrf2 block 20.6µM
CN(C)S(=O)(=O)c1ccc2c(c1)nc(CCC(=O)NCc1ccc(Cl)cc1)n2C	Nrf2 block 23.1µM
